HCMV antiviral: human cytomegalovirus inhibition; HFF cells, HCMV-luciferase reporter, 72 h; active compounds read low; activity change, negative = inhibition, % at 57.5 µM; 410,000 tested, 4.5% active; in the data active = activity change below about -60%; inconclusive = no clear call, values can overlap the other calls; inactive = above about -39%
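Compounds were evaluated in HFFs infected with an HCMV luciferase reporter virus (MOI 1 PFU/cell). Luciferase in lysates collected 72 h post infection served as the replication measure.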
LASV entry inh: blocks Lassa virus binding to or entry into cells; Potency, µM (highest dose often 37.9 µM), for the others: at the highest dose activity change, negative = inhibition, actives largely listed as inhibitors; 300,000 tested, 1.2% active; Lassa virus pseudotype entry inhibition, cell reporter; calls by dose curve; tested in HEK293 cells; note: potency is the fitted concentration of half-maximal effect; nearly all actives have a fitted effect of over 50% in size
MARV entry inh: blocks Marburg virus binding to or entry into cells; Marburg virus pseudotyped entry inhibition, cell reporter; Potency, µM (titrated, usually from 37.8 µM), for inactives: at the top dose activity change, negative = inhibition, usual class: inhibitors; 300,000 tested, 1.8% active; AID 540276; calls by dose curve; tested in HEK293 cells; note: potency is the fitted concentration of half-maximal effect
Pf growth 48h: inhibits P. falciparum growth in the first generation, 48 h | AID 504832 | Potency, µM (top dose mostly 28.7 µM), without a hit: at the highest dose activity change, negative = inhibition, most hits filed as inhibitors | P. falciparum luciferase growth in erythrocytes, 48 h | 310,000 tested, 5.9% active; note: potency is the fitted concentration of half-maximal effect
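Luminescence readout; reporter = integrated firefly luciferase in P. falciparum. RBC culture at 2% hematocrit, 0.1% parasitemia final, 37 C/5% CO2; decreased signal taken as growth inhibition.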
HCV inhibitor: blocks hepatitis C virus; Huh7.5.1 HCVcc-Cre infection, luciferase reporter, 44 h; Potency, µM (series often up to 41.8 µM), without a hit: top-dose activity change, negative = inhibition, hits mostly inhibitors; 340,000 tested, 3.4% active; AID 651820; note: potency is the fitted concentration of half-maximal effect
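1,000 cells/well; 4 h culture; + compound; + HCVcc-Cre (~0.5 moi); 44 h; luciferase substrate, RT 15 min; read 15 sec.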
Pf growth 96h: P. falciparum growth inhibition at 96 hours; AID 504834; Potency, µM (titrated, usually from 28.7 µM), without a hit: top-dose activity change, negative = inhibition, hits mostly inhibitors; 320,000 tested, 6.9% active; P. falciparum luciferase reporter growth, 96 h; note: potency is the fitted concentration of half-maximal effect
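Two-generation exposure (96 h) targets delayed-death phenotype. Reporter parasites carrying integrated firefly luciferase, in red cells at 2% hematocrit and 0.05% parasitemia final, kept at 37 C, 5% CO2; luminescence loss indicates inhibition.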
* = called active by the depositor; u = inconclusive; x = not tested or not shown; [ ] = dose if it differs, or a comment. In the library only some 14% were active in any assay of this set; here they are far more common. Unless noted, calls come from the whole dose curve; as a rule, active = well fitted inhibition curve with a large enough effect; inconclusive = small, poorly fitted or top-dose-only effect, or another doubt; inactive = no such curve, though single readings can be large or run the other way. % is set by controls: 0 for no effect and ±100 for the full control effect.

SMILES	HCMV antiviral	LASV entry inh	MARV entry inh	Pf growth 48h	HCV inhibitor	Pf growth 96h
CCCCN1C(=O)C(CC(=O)NC(c2ccccc2)c2ccccc2)CC(C(=O)N(C(C)C)C(C)C)=C1C (centres undefined)	2	x	x	x	x	x
CCCC(=O)Nc1sc2c(c1C#N)CC(C)(C)NC2(C)C	-18	-1%	0%	11%	-5%	2.1µM*
O=C(Oc1c(Cl)cc(Cl)c2cccnc12)N1CCOCC1	-17	u	u	-14%	0%	-4%
COCCNC(=O)CCN1C(=O)c2cccnc2Oc2ccc(C)cc21	0	13%[46.1 µM]	x	x	x	x
CCCCn1c(O)c2n(c1=O)Cc1ccccc1N=C2c1ccccc1	2	x	x	x	x	x
Nc1c(N(CCC2=CCCCC2)C(=O)Cc2ccc(F)cc2)c(=O)[nH]c(=O)n1Cc1ccccc1	-16	u	-18%	9.3µM*	u	u
Cc1ccc(N(C(=O)CNC(=O)c2ccco2)C(C(=O)NCC2CCCO2)c2ccccc2)cc1C (centres undefined)	-67*	x	-26%[46.1 µM]	0%	5%	4%
Cc1ccc(CCNC(=O)C2CCN(C(=O)N(C)C)CC2)cc1	6	-11%	4%	x	11%	1.3µM*
Cc1ccc(Cn2ncc3c(N4CCN(c5ccc(C)cc5)CC4)ncnc32)cc1	u	0%	u	u	u	51%
CCOC(=O)C1=C(c2ccccc2)N=c2s/c(=C\c3ccc(O)cc3)c(=O)n2C1c1cccs1 (centres undefined)	45	16µM*	u	2.9µM*	10µM*	2.6µM*
COc1ccc(C(=O)COC(=O)c2cc(-c3cccs3)nc3ccccc23)cc1	11	11µM*	1%[46.1 µM]	x	x	x
O=C1NC2(CCCCC2)C(=O)N1c1ccc(Cl)cc1	18	8%[46.1 µM]	15%[46.1 µM]	15%	-4%	4.7µM*
CC1(C)Cc2c(sc3c2c(=N)n(Cc2ccco2)c(=O)n3Cc2ccc(Cl)cc2)CO1	-35	u	u	5.2µM*	u	10µM*
Cc1cc(N2CCCCC2)nc2ccc(NC(=O)c3cccc(F)c3)cc12	-80*	u	u	x	x	x
Cc1c(O)ccc2c(-c3ccccc3)cc(=O)oc12	-71*	x	x	u	-9%	-13%
COC(=O)C1=CN(c2cccc(OCc3ccccc3)c2)C(N)=C(C#N)C1c1ccc(-c2ccccc2)cc1 (centres undefined)	-20	x	x	x	x	x
Cc1ccc(-c2ccc(=O)n(CC(=O)NCCc3ccccc3)n2)cc1	5	24%[46.1 µM]	x	x	x	x
NC(=O)c1ccccc1OCc1cccc2ccccc12	-17	1%[46.1 µM]	-25%[46.1 µM]	21%	u	27%
CC(C)(C)c1cc(NC(=O)Nc2ccccc2OC(F)(F)F)no1	u	x	x	12µM*	u	u
Cc1cc(C)c(C#N)c(SCC(=O)Nc2c(C)n(C)n(-c3ccccc3)c2=O)n1	u	10%[46.1 µM]	-13%[46.1 µM]	x	-3%	x
CC(=O)Nc1ccc(-c2cc(C(=O)O)c3c(-c4ccccc4)[nH]nc3n2)cc1	5	-9%[46.1 µM]	4%[46.1 µM]	x	x	x
COc1ccc(NC(=O)CSc2nnc(C3CCCCC3)n2N)cc1	42	-3%	-5%[46.1 µM]	5%	4%	16%
COCCCN1C(=O)c2ccc(C(=O)OCC(=O)N3CCN(c4ccccc4)CC3)cc2C1=O	u	6%	5%[46.1 µM]	0%	-27%[8.37 µM]	1%
Cc1ccc2c(c1)N(C(=O)Nc1cccc3c1CCCC3)CCO2	-4	2%[46.1 µM]	x	x	x	x
CNc1ncnc(Sc2nc(N)nc3nc[nH]c23)c1[N+](=O)[O-]	-77*	2.5µM*	u	x	u	x
COc1cc(NC(=O)CC(C)n2nc(C)cc2C)cc(OC)c1 (centres undefined)	12	-10%[46.1 µM]	x	x	x	x
CCn1nc(NC(=O)c2ccncc2)c2cc3cc(C)ccc3nc21	110	21%	-14%	13%	u	19%
COc1ccc2sc(N(Cc3cccnc3)C(=O)c3ccc4c(c3)OCCO4)nc2c1	-90*	u	x	x	x	x
CCC(C(=O)NC(C)(C)C)n1c(C(c2ccccc2)c2ccccc2)nc2ccccc21 (centres undefined)	11	x	x	x	x	x
